Screening data from PubChem.
TRPV1 PAM: human TRPV1 potentiation. AID 540277. potentiation, % at 8.33 µM. Q8NER1. 320,000 compounds, 0.02% hits. TRPV1-expressing cells, Fluo-8 calcium influx, capsaicin EC20 potentiation; in the data active means potentiation above about 80%; inconclusive means between about 30% and that limit; further: 0% is about no effect
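TRPV1-expressing cells were cultured overnight at 35.5C and loaded with Fluo-8 calcium dye for 40 to 90 min at room temperature. After a 10 s baseline, compound was added and calcium influx was read kinetically for 3 min (ex 480/em 520 nm).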
TRPML1 blocker: human mucolipin-1 channel inhibition. Q9GZU1. TRPML1-inducible cells, Ca2+ dye fluorescence, FDSS; hits give low values; inhibition of EC80 agonist-evoked calcium signal. activity change, negative = inhibition, % (test concentration not listed). 390,000 compounds, 0.02% hits; in the data active means activity change below about -50%; inconclusive means between about -30% and that limit;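 further: stimulus is agonist 54-4 at its EC80 concentration; on the % scale 0 is the no-effect control and ±100 the full control effect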
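Calcium fluorescence in TRPML1-DL cells induced overnight with Tet: a 110 s read after compound pin addition, then a 110 s antagonist read after challenge with 54-4 at 4 uM final (EC80).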
TRPV1 ag: activates the human vanilloid receptor TRPV1; activation, % at 8.33 µM; AID 540275; 320,000 compounds, 0.19% hits; Q8NER1; TRPV1-expressing cells, Fluo-8 calcium influx, agonist mode; in the data active means activation above about 80%; inconclusive means between about 30% and that limit; further: 0% is about no effect
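Cells expressing TRPV1 were dye-loaded with Fluo-8 and read kinetically: 10 s baseline, 3 min after compound (agonist portion), then 2 min after EC20 capsaicin (allosteric enhancer portion). Calcium-bound dye fluorescence at 480/520 nm.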
TRHR PAM: TRH receptor (human) allosteric enhancement; P34981; TRHR cells, fluo-8 calcium fluorescence, EC20 TRH enhancement; enhancement, % at 2 µM; 360,000 compounds, 0.66% hits; AID 493056; in the data active means enhancement above about 30%; further: 0% is about no effect
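Enhancer read-out: after compound pinning and an initial kinetic agonist-mode read, an EC20 of TRH (10 nM final) was injected and fluo-8 calcium signal (Ex 480/Em 530) followed at 1 s/cycle for 100 cycles in TRHR-expressing cells.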
TRPML1 agonist: human mucolipin-1 channel agonism. 410,000 compounds, 0.12% hits. activation, % (test concentration not listed). TRPML1-expressing cells, Ca2+ dye fluorescence, FDSS; in the data active means activation above about 50%; inconclusive means mostly about 30% to 49%; further: 0% is about no effect
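Kinetic FDSS Ca2+ read in Tet-induced TRPML1-DL cells (ABD Ca8 dye plus quencher, 45-90 min RT loading): baseline, then compound, then 110 s agonist window; EC80 agonist 54-4 at 4uM final added afterwards for a 110 s antagonist window.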
TRHR agonist: agonists of human TRH receptor; P34981; TRHR cells, calcium flux fluo-8, FDSS agonist mode; activation, % at 2 µM; 360,000 compounds, 0.18% hits; in the data active means activation above about 30%; further: 0% is about no effect
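Steps: seed TRHR cells overnight; add fluo-8 no-wash Ca dye, RT 30 min–1.5 h; record 10 s baseline; pin-transfer compounds; monitor fluorescence 1 cycle/s for the agonist window. Calcium increases flag candidate agonists.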
The depositor's hits bear a star; ? = inconclusive; . = no result shown; ! = repeats disagree. This is a sample that favours compounds with a hit; in the whole collection about 0.96% have one here.

SMILES	TRPV1 PAM	TRPML1 blocker	TRPV1 ag	TRHR PAM	TRPML1 agonist	TRHR agonist
CS(=O)(=O)c1ccc(/C=C2\C=Cc3ccccc32)cc1	.	.	.	.	1	.
CCOC(=O)C1CCN(C(=O)Cn2cc(C(=O)C3CC3)c3ccccc32)CC1	4	3	1	2	0	0
CCCCn1nnnc1SCC(=O)c1ccc(C)c(C)c1	-10	1	?	5	0	-1
COc1cccc(CN2CCCC(C(=O)N3CCCCC3)C2)c1OC (stereo not given)	18	-25	-1	33*	0	-1
ONC(=Nc1ccccc1)c1ccc(Cl)cc1	-7	4	4	-2	1	0
O=C(C1=C[C@@H](c2csc3ccccc23)C[C@@H](OCc2ccc(CO)cc2)O1)N1CCN(Cc2ccccc2)CC1	9	-6	?	31*	0	1
CCOc1ccc(CN2CCN(C3CCC3)CC2CCO)cc1 (stereo not given)	6	2	4	-3	0	1
CC1CCC(N2CC(=O)N(C3CCCC3)C(c3ccc(Cl)cc3)C2=O)CC1 (stereo not given)	.	0	.	31*	1	0
COc1cc(/C=C2\SC(=S)N(NC(=O)c3cccnc3)C2=O)ccc1O	11	12	5	1	13	13
CC1(C)C2([N+](=O)[O-])CN3CC1([N+](=O)[O-])CN(C2)C3C(O)C(O)C(O)CO (stereo not given)	27	-9	-4	31*	1	1
Cn1nc(CC(=O)Nc2ccc3c(c2)OCCO3)c2ccccc2c1=O	81*	30	4	-6	-1	0
CC(C)(CNC(=O)c1ccc(S(=O)(=O)Nc2cccc(C(F)(F)F)c2)cc1)N1CCOCC1	13	-11	1	35*	2	2
COc1cccc(Cn2ncc3c4sc(C)cc4n(C)c3c2=O)c1	.	.	.	-2	.	-2
COc1ccc(Cl)cc1S(=O)(=O)Nc1cccc(-c2ccc(N3CCOCC3)nn2)c1	.	2	.	32*	-1	0
CC(C)(C)n1ncc2c(=O)n(Cc3c(F)ccc(F)c3Cl)cnc21	.	-5	.	.	3	.
CCCCc1nc(N2CCN(C(=O)c3ccco3)CC2)c(C#N)c2c1CCCC2	-27	48	86*	-3	1	1
c1ccc2sc(NCC3CCCO3)nc2c1 (stereo not given)	-3	3	6	4	0	0
CN(C)c1ccc(/C=C/c2ccnc3ccc4ccccc4c23)cc1	.	.	.	.	1	.
CCOc1cc(/C=C\c2[nH]c(=O)[nH]c(=O)c2[N+](=O)[O-])ccc1OC(C)CC (stereo not given)	13	-71*	-4	-1	-1	0
Cc1ccccc1Nc1nc(N)nc(COC(=O)CCS(=O)(=O)c2ccccc2)n1	-11	10	0	1	0	-1
Cc1ccc(CNC(=O)CCc2c(C)nc3c(c(C)nn3-c3ccc(C)cc3)c2C)cc1	2	1	?	-3	0	-3
N=c1oc2c3c4c(cc2cc1C(=O)Nc1ccccc1)CCCN4CCC3	11	-6	84*	-16	0	94*
CCN(CC)c1ccc(NC(=O)c2sc3nc(-c4ccccc4)cn3c2C)cc1	.	49	.	3	4	0
O=C(CSc1nnc(Cc2ccccc2)n1-c1ccccc1)NNC(=O)Cc1ccccc1	.	0	.	31*	0	0
Cc1ccc(NC(=O)c2ccc3c(c2)OCCO3)cc1C	-30	4	85*	3	0	0
SMILES	TRPV1 PAM	TRPML1 blocker	TRPV1 ag	TRHR PAM	TRPML1 agonist	TRHR agonist
Cc1ccn2c(NCc3ccco3)c(-c3ccccc3)nc2c1	.	.	.	.	1	.
Cc1cccc(Cn2cc(S(=O)(=O)c3cccc(C)c3)c(=O)c3cc(F)c(N4CCOCC4)cc32)c1	.	0	.	2	0	0
CC1(C)C2([N+](=O)[O-])CN(CCO)CC1([N+](=O)[O-])CN(CCO)C2	-17	0	-5	-4	0	1
O=c1[nH]/c(=C/c2ccc3c(c2)OCO3)c(=O)[nH]/c1=C\c1ccc2c(c1)OCO2	.	.	.	.	0	.
Cn1nc(-c2ccc(OCC(=O)Nc3ccc(Cl)cc3)cc2)c2ccccc2c1=O	.	49	.	35*	-1	-1
COc1cc(OC)cc(-c2nnc(SCC(=O)N3CCOCC3)o2)c1	8	-8	5	-6	1	0
COc1ccccc1CCC(=O)O	.	.	.	.	0	.
COC(=O)c1sc2cc(C(F)(F)F)cnc2c1-c1ccccn1	-1	6	-1	31*	1	0
Cc1cc2c(s1)c1cnn(Cc3ccc(C)c(F)c3F)c(=O)c1n2C	.	.	.	3	.	0
Cc1ccc(S(=O)(=O)Oc2ccccc2-c2ccccc2)cc1	.	-24	.	.	100*	.
c1ccc(-c2cnnc(SCc3cn4cccnc4n3)n2)cc1	-11	0	16	-1	-1	-1
Cc1ccc(C(=O)C(C)[n+]2cccc(C(N)=O)c2)cc1 (stereo not given)	14	17	0	7	2	0
COc1ccc(S(=O)(=O)Nc2ccc3cn[nH]c3c2)cc1C	-16	6	14	39*	2	0
COc1ccc(CCNS(=O)(=O)c2ccc(N3CCCC3=O)cc2)cc1	.	-8	.	.	-1	.
COc1ccc(OC)c(C(=O)c2coc3ccc(O)cc23)c1	-8	5	0	40*	0	-1
Cc1sc(NC(=O)C2CCCCC2)c(C#N)c1-c1ccccc1	-4	-14	1	5	83*	0
COc1ccc([S+](=O)([O-])N2CCN([S+](=O)([O-])c3ccc4c(c3)OCCO4)CC2)c(OC)c1	.	.	.	5	.	1
CCCC(=O)c1c[nH]c(C(=O)N2CCOCC2)c1	12	53	-5	36*	1	1
CCCCCCC[n+]1ccc(/C=C/c2c[nH]c3ccccc23)cc1	.	.	.	.	63*	.
Oc1ccccc1N=Cc1c(O)ccc2ccccc12	-6	13	97*	4	14	27
O=C(NCC1CCCO1)c1ccc(NC(=O)c2cc(F)c(F)cc2Cl)cc1 (stereo not given)	3	-12	-4	33*	0	1
O=C(O)c1cccc(-c2ccc(/C=N/Nc3ccc([N+](=O)[O-])cc3)o2)c1	-17	-3	?	14	?	70*
Cc1cccc(Cn2cc(S(=O)(=O)c3ccccc3)c(=O)c3cc(F)c(N4CCOCC4)cc32)c1	.	4	.	38*	0	1
CCCN1CC(=O)N2C(c3cccc(OC)c3OC)c3[nH]c4ccccc4c3C[C@H]2C1=O (stereo not given in full)	-9	-7	11	19	15	5
